“And” between values parts separate entries of the source, which are not always exact repeats. Identical values can stand only once. Out of some 5,500 compounds screened, about 2,000 (36%) were called active. Not shown: some 18% with an inconclusive outcome. Cut-off read from the data, not from the text of the source: active = normalized growth mostly below about 0.91 (no sharp cut-off); inconclusive = no clear call, values can overlap the other calls; inactive = mostly above about 0.92. This is one part of the list.
Test: chemical genetic growth profiling, strain panel (AID 1159580);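 note: tested at 20 µM; growth read once vehicle control cultures reached saturation at 30 °C; 1 = growth at the plate median or of vehicle wells; lower values mean less growth of the strain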
Conditions: S. cerevisiae deletion strains, growth OD

Measured: normalized growth

CC(=O)OC(C)(C)[C@@H]1Cc2cc3ccc(=O)oc3cc2O1
inactive: locus YAL021C, strain ccr4, stronger effect = lower value 1.01 | locus YAL026C, strain drs2, stronger effect = lower value 0.984 | locus YAL030W, strain snc1, stronger effect = lower value 0.963 | locus YBL061C, strain skt5, stronger effect = lower value 0.969 | locus YBR009C, strain hhf1, stronger effect = lower value 0.909 | locus YBR021W, strain FUR4, stronger effect = lower value 0.99 | locus YBR023C, strain chs3, stronger effect = lower value 0.972 | locus YBR171W, strain sec66, stronger effect = lower value 0.968 | locus YBR229C, strain ROT2, stronger effect = lower value 1 | locus YBR231C, strain swc5, stronger effect = lower value 0.968 | locus YBR279W, strain paf1, stronger effect = lower value 0.975 | locus YCL011C, strain gbp2, stronger effect = lower value 0.954 | locus YCL016C, strain dcc1, stronger effect = lower value 0.977 | locus YCL029C, strain bik1, stronger effect = lower value 1.01 | locus YCL061C, strain MRC1, stronger effect = lower value 0.978 | locus YCL069W, strain vba3, stronger effect = lower value 0.963 | locus YCR088W, strain abp1, stronger effect = lower value 0.982 | locus YDL005C, strain med2, stronger effect = lower value 0.977 | locus YDL035C, strain GPR1, stronger effect = lower value 1.01 | locus YDL040C, strain nat1, stronger effect = lower value 0.968 | locus YDL074C, strain BRE1, stronger effect = lower value 1.03 | locus YDL101C, strain DUN1, stronger effect = lower value 0.999 | locus YDL185W, strain tfp1, stronger effect = lower value 1 | locus YDL192W, strain arf1, stronger effect = lower value 0.989 | locus YDR001C, strain nth1, stronger effect = lower value 0.965 | locus YDR069C, strain doa4, stronger effect = lower value 0.962 | locus YDR101C, strain arx1, stronger effect = lower value 1.01 | locus YDR137W, strain rgp1, stronger effect = lower value 0.992 | locus YDR150W, strain NUM1, stronger effect = lower value 1.01 | locus YDR159W, strain sac3, stronger effect = lower value 0.936 | locus YDR162C, strain NBP2, stronger effect = lower value 1 | locus YDR195W, strain ref2 0.959 | locus YDR297W, strain sur2, stronger effect = lower value 0.972 | locus YDR318W, strain mcm21, stronger effect = lower value 0.991 | locus YDR334W, strain swr1, stronger effect = lower value 0.972 | locus YDR335W, strain msn5, stronger effect = lower value 0.992 | locus YDR388W, stronger effect = lower value 1 | locus YDR392W, strain spt3, stronger effect = lower value 0.789 | locus YDR502C, strain sam2, stronger effect = lower value 1.01 | locus YEL003W, strain gim4, stronger effect = lower value 0.968 | locus YEL037C, strain rad23, stronger effect = lower value 0.965 | locus YEL061C, strain CIN8 (second series), stronger effect = lower value 0.97 | locus YEL061C, strain CIN8, stronger effect = lower value 1 | locus YER015W, strain faa2, stronger effect = lower value 0.989 | locus YER016W, strain bim1, stronger effect = lower value 0.982 | locus YER110C, stronger effect = lower value 0.995 | locus YER111C, strain swi4, stronger effect = lower value 0.974 | locus YER155C, strain BEM2 (second series), stronger effect = lower value 0.94 | locus YER155C, strain BEM2, stronger effect = lower value 0.999 | locus YER167W, strain BCK2, stronger effect = lower value 0.998 | locus YFR010W, strain ubp6, stronger effect = lower value 0.969 | locus YGL078C, strain dbp3, stronger effect = lower value 1.02 | locus YGL086W, strain mad1, stronger effect = lower value 1.01 | locus YGL167C, strain pmr1, stronger effect = lower value 0.949 | locus YGL173C, strain kem1, stronger effect = lower value 0.961 | locus YGL227W, strain vid30, stronger effect = lower value 0.966 | locus YGL240W, strain doc1, stronger effect = lower value 0.96 | locus YGL248W, strain PDE1, stronger effect = lower value 0.997 | locus YGL253W, strain hxk2, stronger effect = lower value 0.985 | locus YGR135W, strain pre9, stronger effect = lower value 0.989 | locus YGR229C, strain SMI1, stronger effect = lower value 1.04 | locus YGR252W, strain gcn5, stronger effect = lower value 0.916 | locus YHR013C, strain ard1, stronger effect = lower value 0.92 | locus YHR027C, strain rpn1, stronger effect = lower value 0.984 | locus YHR030C, strain SLT2, stronger effect = lower value 0.998 and 0.969 | locus YHR079C, strain IRE1 (second series), stronger effect = lower value 1 | locus YHR079C, strain IRE1, stronger effect = lower value 0.978 | locus YHR094C, strain hxt1, stronger effect = lower value 1.01 | locus YHR129C, strain ARP1, stronger effect = lower value 0.996 | locus YHR142W, strain chs7, stronger effect = lower value 0.993 | locus YHR200W, strain rpn10, stronger effect = lower value 0.989 | locus YIL066C, strain RNR3, stronger effect = lower value 1.01 | locus YIL073C, strain SPO22, stronger effect = lower value 1.04 | locus YIL125W, strain kgd1, stronger effect = lower value 1.02 | locus YIR030C, strain dcg1, stronger effect = lower value 0.997 | locus YJL092W, strain hpr5, stronger effect = lower value 0.986 | locus YJL095W, strain BCK1 (second series), stronger effect = lower value 0.983 | locus YJL095W, strain BCK1, stronger effect = lower value 1.01 and 1.05 | locus YJL115W, strain asf1, stronger effect = lower value 0.983 | locus YJL129C, strain trk1, stronger effect = lower value 0.981 | locus YJL134W, strain LCB3, stronger effect = lower value 1.01 | locus YJL154C, strain vps35, stronger effect = lower value 0.966 | locus YJL164C, strain tpk1, stronger effect = lower value 0.996 | locus YJL166W, strain qcr8, stronger effect = lower value 0.979 | locus YJL168C, strain set2, stronger effect = lower value 1 | locus YJL187C, strain SWE1 (second series), stronger effect = lower value 1 | locus YJL187C, strain SWE1, stronger effect = lower value 0.971 | locus YJR043C, strain POL32, stronger effect = lower value 0.991

Reference: PubChem BioAssay AID1159580 (chemical genetic matrix, 2015)
